From paper PMC5540273 (PLoS ONE, 2017)

How the values were obtained:
Conditions in all cases: concentration: 1 μM, replicates: in singlicate; n = 1
[1] = test system: CAMK1
[2] = test system: CAMK2A
[3] = test system: CAMK2B
[4] = test system: CAMK2D
[5] = test system: CAMK2G
[6] = test system: CAMK4
[7] = test system: CAMKK1
[8] = test system: CAMKK2
[9] = test system: CASK
[10] = test system: T1, CDC2L1
T1 construct: gene CDK11B
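Note: KINOMEscan kinase panel screen.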

Row | SMILES | %Inh [1] [%] | %Inh [2] [%] | %Inh [3] [%] | %Inh [4] [%] | %Inh [5] [%] | %Inh [6] [%] | %Inh [7] [%] | %Inh [8] [%] | %Inh [9] [%] | %Inh [10] [%]
1 | CCn1c(-c2nonc2N)nc2c(-c3ccccc3)ncc(OCCCN)c21.O=C(O)C(F)(F)F.O=C(O)C(F)(F)F [GSK260205] | 7 | 0 | 0 | 14 | 14 | 8 | 0 | 0 | 1 | 0
2 | N#CC1(c2cccc(C(=O)Nc3cccc(Oc4ccc5nc(NC(=O)C6CC6)sc5n4)c3)c2)CC1 | 0 | 29 | 26 | 20 | 100 | 2 | 9 | 99.6 | 16 | 0
3 | O=C(Nc1n[nH]c2nc(-c3ccccc3)ccc12)C1CC1 [SB-708999] | 3 | 0 | 0 | 100 | 17 | 0 | 6 | 13 | 14 | 0
4 | Cn1cc(-c2ccc3c(c2)CCN3C(=O)Cc2cc(F)cc(C(F)(F)F)c2)c2c(N)ncnc21 [GSK2635225] | 5 | 0 | 0 | 0 | 12 | 0 | 0 | 8 | 2 | 5
5 | CCn1cnc2c(NCc3ccccc3)ncnc21 [SKF-96418] | 0 | 0 | 0 | 0 | 0 | 7 | 0 | 1 | 25 | 0
6 | Cc1ccc(-c2ccc3occ(-c4ccc(S(C)=O)cc4)c3c2)nn1 (stereo not drawn) | 0 | 0 | 0 | 7 | 0 | 18 | 11 | 20 | 0 | 0
7 | O=C1NC(=O)C(c2ccccc2Cl)=C1Nc1cccc(Cl)c1 [SB-342409] | 0 | 10 | 0 | 43 | 19 | 47 | 21 | 0 | 39 | 0
8 | CS(=O)(=O)c1cccc(CNc2nc(Nc3ccc4c(c3)CCC(=O)N4)ncc2C(F)(F)F)c1 | 0 | 0 | 0 | 0 | 0 | 0 | 20 | 9 | 0 | 0
9 | CC(C)c1nc(-c2cccc(NS(=O)(=O)c3c(F)cccc3F)c2)c(-c2ccnc(Nc3ccc(N4CCOCC4)nc3)n2)s1.Cl [GSK1723980] | 47 | 0 | 0 | 2 | 10 | 0 | 14 | 6 | 92.1 | 0
10 | CC(C)(C)c1ccc(C(=O)Nc2cn3cc(-n4ccnc4)ccc3n2)cc1 | 32 | 18 | 0 | 0 | 12 | 0 | 6 | 7 | 8 | 3
11 | COc1cccc(NC(=O)NCCNc2ccnc(Nc3ccc(F)cc3)n2)c1 [GSK1379879] | 7 | 0 | 0 | 0 | 14 | 0 | 13 | 3 | 0 | 0
12 | Cl.Cl.NCC(NC(=O)c1cc(-c2cccnc2)c(-c2ccnc3[nH]ccc23)s1)c1ccccc1 (stereo not drawn) [GSK1323434] | 32 | 0 | 0 | 8 | 14 | 0 | 14 | 24 | 30 | 0
13 | Cl.Cl.NC(CNC(=O)c1cc(Br)c(-c2ccnc3[nH]ccc23)s1)c1ccccc1 (stereo not drawn) [GSK1322949] | 42 | 45 | 39 | 38 | 48 | 0 | 8 | 29 | 38 | 0
14 | CC(C)NCC(Cc1ccccc1)NC(=O)c1cc(Br)c(-c2ccnc3[nH]ccc23)s1.Cl.Cl (stereo not drawn) [GSK1383281] | 34 | 0 | 0 | 15 | 15 | 29 | 33 | 19 | 0 | 0
15 | O=C(Nc1c(F)cccc1F)c1cc(C(=O)c2ccccc2F)c[nH]1 [GSK1326180] | 17 | 2 | 0 | 1 | 8 | 5 | 0 | 0 | 3 | 0
16 | Cc1ccc(NC(=O)c2cccc(N3CCCCC3)c2)cc1-c1ccc(C(=O)NCC2CC2)cc1 [GSK1917008] | 9 | 0 | 0 | 0 | 21 | 1 | 26 | 11 | 18 | 22
17 | COc1cc(Nc2nccc(N3CCC(NC(=O)Nc4ccc5c(c4)OCO5)C3)n2)cc(OC)c1OC (stereo not drawn) [GSK1379766] | 28 | 0 | 0 | 14 | 28 | 0 | 21 | 24 | 4 | 0

Row | SMILES | %Inh [1] [%] | %Inh [2] [%] | %Inh [3] [%] | %Inh [4] [%] | %Inh [5] [%] | %Inh [6] [%] | %Inh [7] [%] | %Inh [8] [%] | %Inh [9] [%] | %Inh [10] [%]
18 | COc1cccc2c(-c3ccncc3)c(-c3ccc(F)cc3)nn12 [GW468513] | 0 | 0 | 0 | 0 | 13 | 0 | 6 | 5 | 0 | 0
19 | Cc1ccc(NC(=O)c2ccc(Cl)c(Cl)c2)cc1-c1ccc(C(=O)Nc2ccncc2)cc1 [GSK1398460] | 27 | 0 | 0 | 7 | 0 | 9 | 0 | 4 | 0 | 2
20 | Cc1ccc(O)cc1Nc1ccnc2cc(-c3ccc(CN4CCCCC4)o3)ccc12 [GW557777] | 4 | 0 | 13 | 10 | 8 | 0 | 10 | 9 | 2 | 20
21 | O=C(O)C(F)(F)F.O=c1[nH]ccc2nc(N[C@@H]3CCNC3)nc(Nc3ccc4c(c3)S(=O)(=O)CC4)c12 [GSK2181306] | 82 | 59 | 23 | 55 | 52 | 98.5 | 92.1 | 40 | 15 | 0
22 | COc1cccc(-c2nc(-c3ccccc3)[nH]c2-c2ccncc2)c1 [SB-610250] | 1 | 0 | 0 | 0 | 2 | 0 | 0 | 0 | 15 | 0
23 | CNc1nccc(-c2ccc3c(N)n[nH]c3c2)n1 [GSK2206003] | 24 | 14 | 31 | 33 | 33 | 0 | 10 | 13 | 21 | 10
24 | CN(C)CCNS(=O)(=O)c1ccc(-c2ccnc3[nH]ccc23)cc1 [GSK977620] | 50 | 0 | 0 | 0 | 5 | 57 | 0 | 0 | 3 | 0
25 | CN(C)CCOc1ccc(-c2cc(-c3ccc(Cl)c(O)c3)c(-c3ccncc3)[nH]2)cc1.Cl.Cl [SB-684387] | 24 | 0 | 0 | 13 | 19 | 0 | 25 | 21 | 17 | 0
26 | Cc1ccc(NC(=O)c2ccnc(N3CCCCC3)c2)cc1-c1ccc(C(=O)NCC2CC2)cc1 [GW775610] | 0 | 0 | 0 | 0 | 0 | 10 | 0 | 0 | 0 | 6
27 | c1ccc(Oc2ccc(Nc3ccnc4cc(-c5ccc(CN6CCCCC6)o5)ccc34)cc2)nc1 [GW567143] | 28 | 0 | 0 | 0 | 0 | 0 | 0 | 0 | 49 | 0
28 | CSc1ccc(NC2=C(c3ccc(Cl)cc3)C(=O)NC2=O)cc1 [SB-317658] | 19 | 4 | 0 | 18 | 1 | 12 | 0 | 0 | 0 | 0
29 | O=C(Nc1n[nH]c2nc(-c3cccc(O)c3)ccc12)C1CC1 [SB-711805] | 0 | 0 | 0 | 0 | 0 | 0 | 0 | 0 | 0 | 0
30 | Cc1ccc(C)c(NC(=O)Nc2ccc(C)c(-c3ccc(C(=O)Nc4ccncc4)cc3)c2)c1 [GSK1398473] | 8 | 0 | 0 | 0 | 25 | 0 | 12 | 27 | 0 | 0
31 | CN(c1ccc(NC(=O)N2CCN(CCCN3CCOCC3)CC2)cc1)c1ccnc(Nc2ccc(CS(C)(=O)=O)cc2)n1.Cl [GW830899] | 0 | 0 | 0 | 1 | 0 | 0 | 19 | 0 | 0 | 2
32 | COc1cccc(CC(=O)N2CCc3cc(-c4cn(C)c5ncnc(N)c45)ccc32)c1 [GSK2608899] | 16 | 0 | 0 | 15 | 27 | 13 | 7 | 9 | 16 | 1
33 | CN1CCN(Cc2ccc(NC(=O)Nc3ccc(N(C)c4ccnc(Nc5ccc(CS(C)(=O)=O)cc5)n4)cc3)cc2)CC1.Cl [GW827654] | 28 | 0 | 0 | 9 | 15 | 0 | 95.4 | 28 | 3 | 33
